Our source for the AC50 and outcome values is PubChem BioAssay (EPA / NIEHS).

Structures are written as SMILES. Where “and” joins values, the source holds several entries; their conditions need not be identical. Equal values may be shown once. Inconclusive results are not listed. Where a structure was tested more than once in an assay, its records may differ in their call. Calls of active or inactive are those of the source. How the source made its calls: active means hit-call score of the fitted dose curve at least 0.9, where 1 is the maximum; inconclusive means response in the unintended direction; inactive means score below 0.9.

In general, AC50 refers to the concentration at which the activity in the assay is half-maximal.

For the first assay, the target named is Cellular tumor antigen p53 (Homo sapiens) (UniProt P04637). Nature of the assay: TOX21_p53_BLA_p3_ratio: Tox21 HCT-116 p53 Agonism Beta-lactamase Assay, Ratio, Phase 3 (AID 2283596). The essentials: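 HCT116 p53-bla cells (4000/well) given compound in DMSO (217-fold dilution) after 5 h, incubated 16 h at 37C. CCF4-AM substrate 2 h at room temperature; 460/530 nm emission ratio, gain fitted against DMSO.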
Sequence of Cellular tumor antigen p53 (Homo sapiens) (P04637 whole entry, looked up): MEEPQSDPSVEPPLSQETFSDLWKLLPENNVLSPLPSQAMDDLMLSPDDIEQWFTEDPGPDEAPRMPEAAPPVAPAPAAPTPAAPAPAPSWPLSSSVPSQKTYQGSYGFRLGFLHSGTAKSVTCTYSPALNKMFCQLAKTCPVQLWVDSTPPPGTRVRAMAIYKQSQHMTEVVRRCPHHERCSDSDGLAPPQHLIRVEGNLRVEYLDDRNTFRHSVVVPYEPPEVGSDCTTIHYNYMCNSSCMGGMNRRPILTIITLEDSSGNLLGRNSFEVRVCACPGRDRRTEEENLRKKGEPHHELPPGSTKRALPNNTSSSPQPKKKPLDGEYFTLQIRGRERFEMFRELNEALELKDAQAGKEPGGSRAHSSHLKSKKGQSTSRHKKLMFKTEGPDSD
`CC(C)(C)CC(C)(C)c1ccc(OCCOCC[N+](C)(C)Cc2ccccc2)cc1`: the AC50 was 61 µM (active) and the result was inactive.

On to `C/C=C(\C)C(=O)OCCc1ccccc1`, for which the result was inactive.

Consider `Clc1ccc(C(c2ccccc2Cl)C(Cl)Cl)cc1` (configuration not stated), for which the AC50 was 55.9 µM (active) and 37.2 µM (active).

On to `CCN(CCN)c1cccc(C)c1`, for which the result was inactive.

`NCCNc1cccc2ccccc12`: the result was inactive.

Take `CCCCC(CC)COC(=O)c1ccc(O)cc1` (configuration not stated): the AC50 was 72.6 µM (active) and 85.1 µM (active).

Consider `C=C1CC[C@H](O)C/C1=C/C=C1\CCC[C@]2(C)[C@@H]([C@H](C)/C=C/[C@H](C)C(C)C)CC[C@@H]12`, for which the result was inactive.

For `Nc1ccc2c(O)cc(S(=O)(=O)O)cc2c1`, the AC50 is 12.9 µM (active) and the result was inactive.

For `Cc1c(OCC(F)(F)F)ccnc1CS(=O)c1nc2ccccc2[nH]1` (configuration not stated), the outcome was inactive.

For the compound `COc1ccc(CCN2CCC(Nc3nc4ccccc4n3Cc3ccc(F)cc3)CC2)cc1`, the AC50 is 37.5 µM (active).

As to `Oc1c(Cl)cc(Cl)c(Cl)c1Cc1c(O)c(Cl)cc(Cl)c1Cl`, the AC50 is 19.5 µM (active) and 446 nM (active) and 1.07 µM (active).

Consider `CN(C)CCOc1ccc(/C(=C(/CCCl)c2ccccc2)c2ccccc2)cc1`, for which the outcome was inactive.

Regarding `CC1CC(O)CC(C)(C)C1` (configuration not stated), the outcome was inactive.

As to `C=C(C)C(=O)OCC(CC)(COC(=O)C(=C)C)COC(=O)C(=C)C`, the result was inactive.

`CCCC1O[C@@H]2C[C@H]3[C@@H]4CCC5=CC(=O)C=C[C@]5(C)[C@H]4[C@@H](O)C[C@]3(C)[C@]2(C(=O)CO)O1` (some centres not stated): the outcome was inactive.

With `CC(=O)Nc1ccc(C(=O)CCl)cc1`, the AC50 was 29.9 µM (active) and the result was inactive.

System in another assay: not listed separately
Put plainly: TOX21_p53_BLA_p4_viability: Viability Assessment in the Tox21 HCT-116 p53 Agonism Beta-lactamase Assay, Phase 4 (AID 2283597).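 Further: hits lower the luminescence signal meaning cytotoxicity.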 The essentials:
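We seeded HCT116 p53 reporter cells at 4000/well and waited 5 h. We then added compounds in DMSO at a 217-fold dilution and incubated for 16 h. Viability was read as CellTiter-Glo luminescence after 30 min at RT.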
On to `CC(C)(C)CC(C)(C)c1ccc(OCCOCC[N+](C)(C)Cc2ccccc2)cc1`, for which the AC50 is 33.7 µM (active) and 23 µM (active).

With `C/C=C(\C)C(=O)OCCc1ccccc1`, the outcome was inactive.

As to `Clc1ccc(C(c2ccccc2Cl)C(Cl)Cl)cc1` (configuration not stated), the AC50 was 64.3 µM (active) and 25.8 µM (active).

For the compound `CCN(CCN)c1cccc(C)c1`, the result was inactive.

As to `NCCNc1cccc2ccccc12`, the compound was called inactive.

Turning to `C=C1CC[C@H](O)C/C1=C/C=C1\CCC[C@]2(C)[C@@H]([C@H](C)/C=C/[C@H](C)C(C)C)CC[C@@H]12`, the AC50 was 45.8 µM (active) and the compound was classed as inactive.

In the case of `Nc1ccc2c(O)cc(S(=O)(=O)O)cc2c1`, the result was inactive.

Regarding `Cc1c(OCC(F)(F)F)ccnc1CS(=O)c1nc2ccccc2[nH]1` (configuration not stated), the result was inactive.

With `COc1ccc(CCN2CCC(Nc3nc4ccccc4n3Cc3ccc(F)cc3)CC2)cc1`, the AC50 was 14.4 µM (active) and 23 µM (active).

As to `Oc1c(Cl)cc(Cl)c(Cl)c1Cc1c(O)c(Cl)cc(Cl)c1Cl`, the AC50 was 36.9 µM (active) and 49.3 µM (active) and 1.62 µM (active).

For the compound `CN(C)CCOc1ccc(/C(=C(/CCCl)c2ccccc2)c2ccccc2)cc1`, the AC50 is 49.8 µM (active) and 37 µM (active).

Take `CC1CC(O)CC(C)(C)C1` (configuration not stated): the outcome was inactive.

As for `C=C(C)C(=O)OCC(CC)(COC(=O)C(=C)C)COC(=O)C(=C)C`, the compound was called inactive.

Consider `CCCC1O[C@@H]2C[C@H]3[C@@H]4CCC5=CC(=O)C=C[C@]5(C)[C@H]4[C@@H](O)C[C@]3(C)[C@]2(C(=O)CO)O1` (some centres not stated), for which the compound was called inactive.

For a further assay, the target named is Cellular tumor antigen p53 (Homo sapiens) (UniProt P04637). Nature of the assay: TOX21_p53_BLA_p5_ratio: Tox21 HCT-116 p53 Agonism Beta-lactamase Assay, Ratio, Phase 5 (AID 2283599). The essentials: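 HCT-116 cells carrying a p53-inducible beta-lactamase reporter were seeded at 4000 cells/well and dosed after 5 h with compound in DMSO (217-fold dilution). After 16 h at 37C, CCF4-AM substrate was added for 2 h, and the 460/530 nm emission ratio was scored as gain-of-signal versus DMSO.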
For `CC(C)(C)CC(C)(C)c1ccc(OCCOCC[N+](C)(C)Cc2ccccc2)cc1`, the AC50 was 79.3 µM (active) and 36.8 µM (active).

In the case of `Clc1ccc(C(c2ccccc2Cl)C(Cl)Cl)cc1` (configuration not stated), the AC50 was 83.4 µM (active) and 42.3 µM (active).

Turning to `CCN(CCN)c1cccc(C)c1`, the outcome was inactive.

Regarding `NCCNc1cccc2ccccc12`, the result was inactive.

Take `CCCCC(CC)COC(=O)c1ccc(O)cc1` (configuration not stated): the AC50 is 69.4 µM (active) and 62.4 µM (active).

For `C=C1CC[C@H](O)C/C1=C/C=C1\CCC[C@]2(C)[C@@H]([C@H](C)/C=C/[C@H](C)C(C)C)CC[C@@H]12`, the concentration at half-maximal activity (AC50) is 70.5 µM (active) and the result was inactive.

Turning to `Nc1ccc2c(O)cc(S(=O)(=O)O)cc2c1`, the AC50 was 33.1 µM (active) and 21.3 µM (active).

For the compound `Cc1c(OCC(F)(F)F)ccnc1CS(=O)c1nc2ccccc2[nH]1` (configuration not stated), the result was inactive.

Take `COc1ccc(CCN2CCC(Nc3nc4ccccc4n3Cc3ccc(F)cc3)CC2)cc1`: the half-maximal activity concentration (AC50) is 38.8 µM (active) and 42.9 µM (active).

On to `Oc1c(Cl)cc(Cl)c(Cl)c1Cc1c(O)c(Cl)cc(Cl)c1Cl`, for which the AC50 is 13.8 µM (active) and 26.4 µM (active) and 18.6 µM (active).

Turning to `CN(C)CCOc1ccc(/C(=C(/CCCl)c2ccccc2)c2ccccc2)cc1`, the AC50 is 74 µM (active) and the result was inactive.

For the compound `CC1CC(O)CC(C)(C)C1` (configuration not stated), the outcome was inactive.

Take `C=C(C)C(=O)OCC(CC)(COC(=O)C(=C)C)COC(=O)C(=C)C`: the outcome was inactive.

For `CCCC1O[C@@H]2C[C@H]3[C@@H]4CCC5=CC(=O)C=C[C@]5(C)[C@H]4[C@@H](O)C[C@]3(C)[C@]2(C(=O)CO)O1` (some centres not stated), the outcome was inactive.

Turning to `CC(=O)Nc1ccc(C(=O)CCl)cc1`, the AC50 is 20.9 µM (active) and the result was inactive.
